{
  "source": "paper PMC4336329",
  "about": "(PLoS ONE, 2015)",
  "note": "Out of some 310,000 compounds screened, about 14,000 (4.5%) showed an effect of 50% or more. The effect is printed as a negative number. Shown is part of a subset that was picked to be rich in strong results.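 Also: peak tail current of the secondary pulse compared with the same well before compound.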",
  "data": [
    {"target": "human ether-à-go-go-related gene (hERG) potassium channel (human, UniProt Q12809)", "sequence (Q12809 whole entry, looked up)": "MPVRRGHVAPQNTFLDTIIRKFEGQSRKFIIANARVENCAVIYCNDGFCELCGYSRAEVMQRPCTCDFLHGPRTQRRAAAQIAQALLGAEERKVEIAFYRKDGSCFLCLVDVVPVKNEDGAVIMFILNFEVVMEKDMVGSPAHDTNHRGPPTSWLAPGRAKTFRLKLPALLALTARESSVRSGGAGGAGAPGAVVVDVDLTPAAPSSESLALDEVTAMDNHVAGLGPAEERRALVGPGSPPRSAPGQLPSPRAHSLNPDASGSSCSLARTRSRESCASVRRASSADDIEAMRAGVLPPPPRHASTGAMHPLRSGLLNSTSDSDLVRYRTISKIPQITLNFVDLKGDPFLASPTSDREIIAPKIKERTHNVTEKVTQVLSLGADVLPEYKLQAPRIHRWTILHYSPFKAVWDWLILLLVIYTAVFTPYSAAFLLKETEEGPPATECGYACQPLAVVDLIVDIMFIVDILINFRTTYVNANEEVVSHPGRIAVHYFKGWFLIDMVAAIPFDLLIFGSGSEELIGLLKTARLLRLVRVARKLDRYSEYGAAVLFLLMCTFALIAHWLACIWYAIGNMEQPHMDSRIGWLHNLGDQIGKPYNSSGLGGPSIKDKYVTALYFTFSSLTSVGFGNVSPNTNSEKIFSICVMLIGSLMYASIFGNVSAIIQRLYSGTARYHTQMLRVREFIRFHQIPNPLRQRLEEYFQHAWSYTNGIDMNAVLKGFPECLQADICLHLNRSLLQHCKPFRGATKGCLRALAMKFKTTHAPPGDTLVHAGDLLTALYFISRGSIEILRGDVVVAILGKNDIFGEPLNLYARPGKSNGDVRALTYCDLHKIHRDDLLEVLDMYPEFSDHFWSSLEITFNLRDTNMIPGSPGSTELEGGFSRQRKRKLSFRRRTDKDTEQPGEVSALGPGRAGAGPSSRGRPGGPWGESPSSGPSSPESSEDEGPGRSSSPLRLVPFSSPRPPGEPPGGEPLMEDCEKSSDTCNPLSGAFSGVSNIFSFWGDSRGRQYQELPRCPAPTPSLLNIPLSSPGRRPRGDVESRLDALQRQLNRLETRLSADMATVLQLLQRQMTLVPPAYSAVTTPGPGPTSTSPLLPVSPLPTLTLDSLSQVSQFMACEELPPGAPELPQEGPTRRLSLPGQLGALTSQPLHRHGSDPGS", "test": "primary screen, population patch clamp on CHO cells stably expressing hERG; higher = less effect of the substance", "units": {"hERG current change (%, negative = inhibition) at 10uM": "%"}, "values": [
      {"smiles": "Cl.OCCN1CCN(CC/C=C2/c3ccccc3Sc3ccc(C(F)(F)F)cc32)CC1", "hERG current change (%, negative = inhibition) at 10uM": -47.1},
      {"smiles": "COc1ccccc1N1CCN(CCCCCCOc2ccc(F)cc2)CC1", "hERG current change (%, negative = inhibition) at 10uM": -67.2},
      {"smiles": "COc1ccc(C(=O)C2CCCN(C(=O)Cn3nc(C)cc3C)C2)cc1F", "note": "(stereo not drawn)", "hERG current change (%, negative = inhibition) at 10uM": -17.4},
      {"smiles": "Fc1ccc(NCc2nnc(SCc3nnc(-c4ccccc4)o3)n2CC2CCCO2)cc1", "note": "(stereo not drawn)", "hERG current change (%, negative = inhibition) at 10uM": -53.1},
      {"smiles": "CC(Sc1ccccc1)C(=O)N(CCC#N)Cc1cccnc1", "note": "(stereo not drawn)", "hERG current change (%, negative = inhibition) at 10uM": 6.64},
      {"smiles": "Cc1ccc(NS(=O)(=O)c2cccc(C(=O)NCc3ccccn3)c2)cc1", "hERG current change (%, negative = inhibition) at 10uM": -68.5},
      {"smiles": "O=C(/C=C/c1ccco1)Nc1ccc(Oc2ccccc2)cc1", "hERG current change (%, negative = inhibition) at 10uM": -5.74},
      {"smiles": "CCC(C)N1C(=O)c2ccccc2C1C(=O)NC1CCCCCC1", "note": "(stereo not drawn)", "hERG current change (%, negative = inhibition) at 10uM": 4.45},
      {"smiles": "CCc1nn(CCCC(=O)NCc2ccc(C)cc2)c(=O)c2cc3occc3n12", "hERG current change (%, negative = inhibition) at 10uM": -8.1},
      {"smiles": "O=C(Nc1ccc2c(c1)OCO2)C(c1ccc(Cl)cc1)N1CCN(C(=O)c2ccco2)CC1", "note": "(stereo not drawn)", "hERG current change (%, negative = inhibition) at 10uM": -40},
      {"smiles": "O=C(Nc1cc(C(F)(F)F)ccc1Cl)C(NCc1ccccc1)c1ccccc1", "note": "(stereo not drawn)", "hERG current change (%, negative = inhibition) at 10uM": 2.13},
      {"smiles": "Cc1ccccc1N1CCN(C2CCCN(C(=O)c3cn4c(C)cccc4n3)C2)CC1", "note": "(stereo not drawn)", "hERG current change (%, negative = inhibition) at 10uM": -58.1},
      {"smiles": "CCOC(=O)N1CCN(c2ncnc3scc(-c4ccccc4)c23)CC1", "hERG current change (%, negative = inhibition) at 10uM": -32.6},
      {"smiles": "Fc1ccc(-n2nnc(-c3ccccc3Cl)n2)cc1", "hERG current change (%, negative = inhibition) at 10uM": 12.2},
      {"smiles": "Cc1c([C@H]2[C@@H](CC#N)C2(C)C)c2ccccc2n1C", "hERG current change (%, negative = inhibition) at 10uM": -10.4},
      {"smiles": "Nc1nnn(CC(=O)N/N=C/c2cccc(Cl)c2)n1", "hERG current change (%, negative = inhibition) at 10uM": 4.76},
      {"smiles": "COCCCNC(=S)NCCNc1nc2cc(C)c(C)cc2cc1C#N", "hERG current change (%, negative = inhibition) at 10uM": -2.23},
      {"smiles": "CCCNCC(O)Cn1c2ccccc2n2c(=O)cc(C)c(C#N)c12", "note": "(stereo not drawn)", "hERG current change (%, negative = inhibition) at 10uM": -29.7},
      {"smiles": "O=C(NCCCN1CCOCC1)c1ccccc1N1C(=O)[C@@H]2Cc3c([nH]c4ccccc34)C(c3cccc(Cl)c3)N2C1=O", "note": "(stereo partly drawn)", "hERG current change (%, negative = inhibition) at 10uM": -72.3},
      {"smiles": "Cc1sc2ncnc(NCCCn3ccnc3)c2c1C", "hERG current change (%, negative = inhibition) at 10uM": -46.1},
      {"smiles": "O=C(c1cc(C2CC2)on1)N1CCCC(N2CCN(c3ccc(F)cc3)CC2)C1", "note": "(stereo not drawn)", "hERG current change (%, negative = inhibition) at 10uM": -63.7},
      {"smiles": "CC(C)CN1CCN(Cc2ccccc2C(F)(F)F)CC1CCO", "note": "(stereo not drawn)", "hERG current change (%, negative = inhibition) at 10uM": 4.5},
      {"smiles": "CN1CCN(CCCCOc2ccccc2-c2ccccc2)CC1.O=C(O)C(=O)O", "hERG current change (%, negative = inhibition) at 10uM": -38.2},
      {"smiles": "CCCCc1c(O)nc(SCCN(C)C)n(-c2ccccc2)c1=O", "hERG current change (%, negative = inhibition) at 10uM": 10.1},
      {"smiles": "COCCCNC(=O)CSc1nc2c(sc3ccccc32)c(=O)n1CCCC(=O)NCC1CCCO1", "note": "(stereo not drawn)", "hERG current change (%, negative = inhibition) at 10uM": -14.4},
      {"smiles": "COc1ccc(CCN(C)C2CCCN(S(C)(=O)=O)C2)cc1OC", "note": "(stereo not drawn)", "hERG current change (%, negative = inhibition) at 10uM": -4.36},
      {"smiles": "O=C(CCCCn1c(=O)[nH]c2ccccc2c1=O)N1CCN(c2cccc(C(F)(F)F)c2)CC1", "hERG current change (%, negative = inhibition) at 10uM": -56.1},
      {"smiles": "Cc1ccccc1SCC(=O)Nc1cc(C(F)(F)F)ccc1N1CCOCC1", "hERG current change (%, negative = inhibition) at 10uM": -1.77},
      {"smiles": "CCN(C(=O)c1cc2c(=O)n3ccccc3nc2n1CCCOC)C1CCCCC1", "hERG current change (%, negative = inhibition) at 10uM": -2.32},
      {"smiles": "Cl.OC(COc1ccc2c(c1)OCO2)CN1CCN(c2ccccc2)CC1", "note": "(stereo not drawn)", "hERG current change (%, negative = inhibition) at 10uM": -2.44},
      {"smiles": "Cc1nc(N)nc(N/N=C/c2c(F)cccc2Cl)n1", "hERG current change (%, negative = inhibition) at 10uM": 3.11},
      {"smiles": "COc1cc(NC(=O)C2=C(C)OCCS2)c(Cl)cc1C(=O)NCCN1CCN(C)CC1", "hERG current change (%, negative = inhibition) at 10uM": -47.1},
      {"smiles": "O=C(Cn1cnc2ccccc2c1=O)NCCC(=O)Nc1ccc2c(c1)OCO2", "hERG current change (%, negative = inhibition) at 10uM": 16.4},
      {"smiles": "O=C(C1CC(=O)N(c2ccc(Cl)cc2)C1)N1CCN(Cc2ccc3c(c2)OCO3)CC1", "note": "(stereo not drawn)", "hERG current change (%, negative = inhibition) at 10uM": -67.7},
      {"smiles": "COc1ccc(Cc2nnc(SCC(=O)Nc3ccc(C)cc3C)[nH]c2=O)cc1", "hERG current change (%, negative = inhibition) at 10uM": -16.8},
      {"smiles": "COc1cc(NC(=O)c2cnc(N)s2)cc(C(=O)Nc2cccc(C(F)(F)F)c2)c1", "hERG current change (%, negative = inhibition) at 10uM": -26},
      {"smiles": "Cc1ccc(-c2c[n+](CC(=O)Nc3ccccc3C)c3n2CCC3)cc1.[Cl-]", "hERG current change (%, negative = inhibition) at 10uM": -5.42},
      {"smiles": "O=C(CSc1nc(NS(=O)(=O)c2ccccc2)cc(=O)[nH]1)Nc1ccc(F)cc1", "hERG current change (%, negative = inhibition) at 10uM": 10.7},
      {"smiles": "COc1cccc(N2CCN(c3ccc4nnc(CCC(=O)N5CCN(C)CC5)n4n3)CC2)c1", "hERG current change (%, negative = inhibition) at 10uM": -1.62},
      {"smiles": "COc1ccc(C(CNS(=O)(=O)c2ccccc2)N2CCN(C)CC2)cc1", "note": "(stereo not drawn)", "hERG current change (%, negative = inhibition) at 10uM": -35.7},
      {"smiles": "COc1ccc(CC(=O)Nc2cccc(-c3nnc(-c4cccc(C)c4)o3)c2)cc1OC", "hERG current change (%, negative = inhibition) at 10uM": 11.3},
      {"smiles": "CN(CCO)c1nc(N)c2c(N)nc3c(c2c1C#N)CC(=O)N3C1CCCC1", "hERG current change (%, negative = inhibition) at 10uM": -63.5},
      {"smiles": "COc1ccc(OCC(Cn2cnc3ccccc32)OC(C)=O)cc1.Cl", "note": "(stereo not drawn)", "hERG current change (%, negative = inhibition) at 10uM": -26},
      {"smiles": "Cn1c(=O)c2c(nc(SCC(=O)Nc3ccccc3N3CCCCC3)n2C)n(C)c1=O", "hERG current change (%, negative = inhibition) at 10uM": -54},
      {"smiles": "CCOC(=O)C(C)/C(C)=N\\Nc1ccc([N+](=O)[O-])cc1[N+](=O)[O-]", "note": "(stereo not drawn)", "hERG current change (%, negative = inhibition) at 10uM": -53.2},
      {"smiles": "Cc1ccc(-c2csc(NC(=O)CCNC(=O)c3ccco3)n2)cc1", "hERG current change (%, negative = inhibition) at 10uM": 5.76},
      {"smiles": "CC(C)Cc1ccc(CN2CCCC(NC(=O)CCCN3CCCC3=O)C2)cc1", "note": "(stereo not drawn)", "hERG current change (%, negative = inhibition) at 10uM": -25.8},
      {"smiles": "COc1cc(CNCC2CCCO2)ccc1OCC(N)=O.Cl", "note": "(stereo not drawn)", "hERG current change (%, negative = inhibition) at 10uM": 16.3},
      {"smiles": "O=C(C1CCCCC1)N1CCN(c2ccccc2F)CC1", "hERG current change (%, negative = inhibition) at 10uM": -7.04},
      {"smiles": "CN1CCN(C(=O)/C(=C\\c2ccc3c(c2)OCO3)NC(=O)c2cccs2)CC1", "hERG current change (%, negative = inhibition) at 10uM": -76.8},
      {"smiles": "Nc1nc(COC(=O)C2CC(=O)N(Cc3ccccc3Cl)C2)nc(Nc2ccccc2)n1", "note": "(stereo not drawn)", "hERG current change (%, negative = inhibition) at 10uM": -55.6},
      {"smiles": "COC(=O)CN(C)C(=O)c1ccc(OC)c(OC2CCN(C(C)C)CC2)c1", "hERG current change (%, negative = inhibition) at 10uM": 13.1},
      {"smiles": "Cc1cccc2c1N(N=O)CCC2", "hERG current change (%, negative = inhibition) at 10uM": -2.33},
      {"smiles": "CC(=O)Nc1ccc(S(=O)(=O)NCc2ccc(C(=O)NCCCN3CCC(C)CC3)cc2)cc1", "hERG current change (%, negative = inhibition) at 10uM": 19.7}
    ]}
  ]
}
